# Experimental data taken from the supplement of paper PMC6555819.
# Key:
# Test in all cases: PBM binding z-score (relative to random genomic background probes); higher = stronger binding; sequences stand for … in GC…GCGATTGACAGCGTAGAATGAAGG
# [1] = tested on: FXR:RXRa (NR concentration 270 nM, RXRa partner concentration 90 nM)
# Summary of the method: (§1)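 The probes on custom Agilent 4×180K protein-binding microarrays were double-stranded, with 34-nt variable regions bearing direct-repeat seeds, single-nucleotide variants, half-site ablations and random human genomic background sequences. Incubation lasted 1 h with ligand-free nuclear receptor dimers in PBS pH 7.4, 2% milk, 0.02% Triton X-100, 1 mM DTT, 0.2 mg/mL BSA and 0.4 mg/ml salmon testes DNA. Antibodies against each partner (one per run) detected bound dimers, and fluorescence scans were regression-normalized. Binding z-scores take the random background probes as reference.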
# [2] = tested on: LXRa:RXRa (NR concentration 270 nM, RXRa partner concentration 90 nM)
# Summary of the method: as §1
# [3] = tested on: LXRa homodimer (NR concentration 270 nM)
# Summary of the method: as §1
# [4] = tested on: LXRb:RXRa (NR concentration 270 nM, RXRa partner concentration 90 nM)
# Summary of the method: as §1
# [5] = tested on: LXRb homodimer (NR concentration 270 nM)
# Summary of the method: as §1
# [6] = tested on: PPARa:RXRa (NR concentration 270 nM, RXRa partner concentration 90 nM)
# Summary of the method: as §1
# [7] = tested on: PPARg:RXRa (NR concentration 180 nM, RXRa partner concentration 90 nM)
# Summary of the method: as §1
# [8] = tested on: PPARg:RXRa 270nM:90nM, anti-RXR (NR concentration 270 nM, RXRa partner concentration 90 nM)
# Summary of the method: as §1
# [9] = tested on: PPARg:RXRa 30nM:10nM, anti-RXR (NR concentration 30 nM, RXRa partner concentration 10 nM)
# Summary of the method: as §1
# [10] = tested on: PPARg:RXRa 90nM:30nM, anti-RXR (NR concentration 90 nM, RXRa partner concentration 30 nM)
# Summary of the method: as §1
# [11] = tested on: PPARg:RXRa DBDmut IVT, anti-RXR (DBD mutation: RXRa K156A/R161A, NR concentration 270 nM, RXRa partner concentration 90 nM)
# Summary of the method: as §1
# [12] = tested on: PPARg:RXRa IVT, anti-PPARg (NR concentration 270 nM, RXRa partner concentration 90 nM)
# Summary of the method: as §1
# [13] = tested on: PPARg DBDmut:RXRa IVT, anti-PPARg (DBD mutation: PPARg1 K132A/R137A, NR concentration 270 nM, RXRa partner concentration 90 nM)
# Summary of the method: as §1
# [14] = tested on: PPARg DBDmut IVT, anti-PPARg (DBD mutation: PPARg1 K132A/R137A, NR concentration 270 nM)
# Summary of the method: as §1
# [15] = tested on: PPARg homodimer (NR concentration 180 nM)
# Summary of the method: as §1
# [16] = tested on: PXR:RXRa (NR concentration 270 nM, RXRa partner concentration 90 nM)
# Summary of the method: as §1
# [17] = tested on: PXR homodimer (NR concentration 270 nM)
# Summary of the method: as §1
# [18] = tested on: RARa:RXR (NR concentration 270 nM, RXRa partner concentration 90 nM)
# Summary of the method: as §1
# [19] = tested on: RARa homodimer (NR concentration 270 nM)
# Summary of the method: as §1
# [20] = tested on: RARb:RXRa (NR concentration 270 nM, RXRa partner concentration 90 nM)
# Summary of the method: as §1
Sequence,PBM binding z-score [1],PBM binding z-score [2],PBM binding z-score [3],PBM binding z-score [4],PBM binding z-score [5],PBM binding z-score [6],PBM binding z-score [7],PBM binding z-score [8],PBM binding z-score [9],PBM binding z-score [10],PBM binding z-score [11],PBM binding z-score [12],PBM binding z-score [13],PBM binding z-score [14],PBM binding z-score [15],PBM binding z-score [16],PBM binding z-score [17],PBM binding z-score [18],PBM binding z-score [19],PBM binding z-score [20]
CTTCAAAGTTCAAGGTAACGTAACAGAAAGCAGC,5.99,5.87,3.59,3.5,1.19,4.48,2.86,3.83,1.15,2.43,0.401,1.36,0.994,1,2.93,4.18,2.67,3.32,1.72,5.1
ACTCGGAGGACAAAGTTCAGAGCTACGCCAGTGA,1.48,1.83,1.79,0.868,-0.232,2.82,4.04,5.27,3.37,5.49,0.00289,1.33,-0.512,-0.633,1.27,1.98,1.2,1.47,0.278,2.97
CGTCAATGTTCAACTAAGGTAACGTAAAGCACGC,0.964,0.0385,0.177,0.536,0.375,0.376,0.538,-0.0311,-0.0519,0.0418,0.201,0.781,0.0203,0.928,0.877,0.252,0.0149,1.05,0.784,0.573
ACTATTAGTTGACGTAGGGCAACCGATACGACGC,-0.0128,-0.0574,0.207,-0.148,0.503,-0.147,1,0.00726,0.129,0.289,0.188,0.602,1.2,0.785,0.291,-0.373,0.109,-0.162,0.628,0.773
CGTCCAAGGTCAAAGGTCCGTGAAGAGATGACGG,7.36,5.64,0.823,4.24,0.921,5.73,6.71,6.69,4.16,5.81,3.4,4.24,0.753,0.764,2.99,4.61,1.12,5.96,0.563,5.32
TCATACAGGTAAAGGTGAAAGTCGAACGATATGA,1.17,1.57,0.0169,1.44,0.312,3.08,2.39,3.81,4.26,4.38,2.37,2.45,1.8,0.696,0.957,1.03,0.178,1.82,1.18,2.19
AGTCGAAGTTCATCTAGGTAACGTAAGATATGCT,2.95,2.8,1.21,1.62,0.0848,2.8,1.9,2.32,0.883,1.66,0.32,2.06,0.625,0.713,1.04,3.3,2.97,1.67,0.799,3.05
CGTCCAAGGTCAAAGCTCAGTGAAGAGATGACGG,7.32,5.36,0.938,3.83,0.937,5.37,4.98,5.4,2.13,4.12,3.54,3.35,0.259,-0.242,3.06,3.96,0.865,4.6,1.16,5.14
ATCTCTAGGCAAGACTCAGTTCAGTGAAGAACGC,-0.14,0.0146,-0.0156,-0.438,-0.221,-0.499,0.011,-0.156,-0.193,-0.262,0.117,-0.103,0.0484,-0.188,0.522,0.202,0.453,-0.255,-0.0609,-0.159
ATCTCTAGGTAAAGTTCCGTGAAAGATCGATAGA,0.524,0.229,0.166,0.245,0.829,0.649,0.291,0.898,0.751,0.543,2.64,1.76,0.867,0.679,0.653,0.0557,0.396,0.388,1.19,0.403
TTTATTAGTTGATTAGGGCAACCGAAACAGCGGA,0.664,0.617,0.865,0.942,1.33,1.15,0.565,1.71,1.69,1.72,1.46,2.1,1.84,1.94,1.68,0.473,0.839,0.832,2.38,1.24
ACTTACGGGTCAACGAGGATATAGCACGCGTATA,6.53,4.05,0.457,3.61,0.828,5.43,5,5.19,2.12,3.85,3.44,3.76,1.49,1.58,2.26,3.34,0.678,4.19,1.35,3.88
ACTAGCAGGCCAAGTTTGGCTCACTCAAACAAAG,-0.477,-0.516,-0.635,-0.722,-0.853,-0.363,-0.294,-0.625,-0.674,-0.715,0.281,0.0532,-0.751,-1.04,-0.78,-0.576,-0.582,-0.454,-0.674,0.218
